Screening results deposited in PubChem BioAssay by National Center for Advancing Translational Sciences (NCATS).
Compounds with a hit are over-represented: about 2.8% of the library has one in this group of screens.
KDM5B inh: inhibitors of human KDM5B histone demethylase | AID 1347165 | KDM5B demethylase, FDH-coupled NADH fluorescence (FDH is formaldehyde dehydrogenase) | Q9UGL1 | hit rate 2.6% among 220,000 | Potency, µM (series often up to 57.7 µM), actives largely listed as inhibitors; further: nearly all actives have a fitted effect of over 70% in size
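Measured: NADH fluorescence change, 30 min, RT. System: KDM5BΔAP 200 nM final, H3K4me3 peptide, α-KG, Fe(II), ascorbate, NAD⁺ plus FDH, pH 7.5 HEPES. Compounds: titrated, 10 min pre-incubation with enzyme.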
IP6K1 inhibitor: blocks human inositol hexakisphosphate kinase 1 | IP6K1 kinase, ADP-Glo luminescence, 2 h; stronger effect = lower value | Q92551 | activity change, % (series mostly up to about 58 µM) | hit rate 0.81% among 140,000; in the data active means activity change below about -25%
Target sequence (Q92551 whole entry, looked up): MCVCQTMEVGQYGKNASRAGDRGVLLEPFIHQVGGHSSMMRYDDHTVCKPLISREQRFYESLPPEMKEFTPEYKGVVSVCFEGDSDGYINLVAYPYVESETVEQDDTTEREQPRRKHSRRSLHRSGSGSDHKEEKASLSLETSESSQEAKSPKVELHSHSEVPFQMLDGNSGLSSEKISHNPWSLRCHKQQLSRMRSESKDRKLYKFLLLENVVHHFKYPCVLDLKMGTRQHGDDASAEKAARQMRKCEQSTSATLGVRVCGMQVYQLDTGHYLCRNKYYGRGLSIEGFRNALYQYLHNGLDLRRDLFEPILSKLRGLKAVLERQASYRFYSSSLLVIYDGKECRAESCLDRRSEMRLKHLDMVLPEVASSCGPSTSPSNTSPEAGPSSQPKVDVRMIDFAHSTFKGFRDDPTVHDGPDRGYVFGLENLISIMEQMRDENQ
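ADP-Glo luminescence measures ADP made by human IP6K1 during a 2 h RT reaction with ATP/IP6 (mix at 1.3 mM/130 uM); top library doses 57.5 and 19.1 uM final.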
SNCA expr inhib: SNCA gene expression inhibition. hit rate 0.17% among 140,000. AID 1671194. HEK-293 SNCA-luciferase knock-in, luminescence, 24 h. Potency, µM (top dose mostly 57.2 µM), most hits filed as inhibitors; further: nearly all actives have a fitted effect of over 45% in size
HEK293 viab: counter-screen for SNCA expression inhibitors: cell viability; HEK-293-SNCA-luc viability, GF-AFC fluorescence, 24 h; Potency, µM (doses to about 57.1 µM), hits mostly cytotoxic; hit rate 0.12% among 150,000; AID 1671193; further: nearly all actives have a fitted effect of over 30% in size
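Cytotoxicity counterscreen: after 24 h compound treatment of genome-edited SNCA-luciferase HEK-293 cells, live-cell protease substrate GF-AFC read by fluorescence after 30 min; activity scaled between DMSO (0%) and medium-only (-100%), curves Hill-fitted.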
Numbers stand for hits; . = inactive; ? = inconclusive; / = no result shown; ! = a repeat was not active; [ ] = dose if it differs, or a comment. Unless noted, the call rests on the fitted dose curve; in most records, active means well fitted curve in the direction sought with a large enough effect; inconclusive means small, poorly fitted or top-dose-only effect, or another doubt; inactive means no such curve, though single readings can be large; an effect the other way counts as inactive or inconclusive.

SMILES | KDM5B inh | IP6K1 inhibitor | SNCA expr inhib | HEK293 viab
Cn1ccc2c(C(=O)N[C@H](c3cccs3)C3CC(O)C3)cccc21 (some centres not stated) | . | . | . | .
c1cc2nc(C3CCCCN3)[nH]c2cn1 (configuration not stated) | ? | . | . | .
CCCNC(=O)N1CC[C@@H](CC(=O)O)[C@@H](CC2=NCCc3cc(F)ccc32)C1 | 32µM | . | . | .
O=C(Nc1ccc2c(c1)OCCO2)N1CCC2(CC1)CC(N1CCCC1)CCO2 (configuration not stated) | ? | . | . | .
Cc1cccc(CN2CCCC3(CCN(C(=O)c4ccc(=O)[nH]c4)C3)C2=O)c1 (configuration not stated) | 12.6µM | . | . | .
Cc1nc(N(C)C)ncc1C(=O)N1CCN(c2ccccc2C#N)CC1 | 28µM | . | . | .
Cc1ccc(CNC(=O)c2nc(SCc3ccc(C)cc3)ncc2Cl)cc1 | . | . | ? | .
COc1ccc2cc(C(=O)N3CC4CC(C3)[C@H]3CCCC(=O)N3C4)[nH]c2c1 (some centres not stated) | . | . | . | .
COc1ccc(Nc2ncc(-c3ccccc3OC)c3c2OCC3)cn1 | 35µM | . | . | .
CN(C)CCNC(=O)c1ccc(-c2ccc(N3CCCCCC3)nc2)cc1 | 25µM | . | . | .
Cc1cccc(N2C(=O)CSC23CCN(C(=O)C2CC2)CC3)c1 | 25.1µM | . | . | .
Cn1cnc(CN2CCNc3cc(Nc4ccccc4)ncc3C2)c1 | . | . | . | .
Cc1cccc(C(=O)Nc2c(-c3ccccc3)nc3cc(C)ccn23)c1 | . | . | . | ?
CCNc1ncnc2sc3c(c12)CCN(Cc1cccnc1)C3 | ? | . | . | .
O=C(O)C[C@@H]1CCN(C(=O)Nc2ccc(F)cc2)C[C@@H]1CCN1CCCCC1 | . | . | . | .
COc1ccc(Cl)cc1NC(=O)Cn1nnc(C(=O)NCc2cccs2)c1N | . | . | . | .
COc1cc(F)cc(-c2ncc3c(n2)OCCN(c2cccc(C(F)(F)F)c2)C3=O)c1 | . | . | . | .
O=C(Nc1ccc(C2(C(=O)N3CCN(c4ccccn4)CC3)CCC2)cc1)C1CC1 | 18µM | . | . | .
CC(C)c1ccc(C(O)Cn2ccn3nc(-c4ccc(F)cc4)cc3c2=O)cc1 (configuration not stated) | 25.1µM | . | . | .
CCS(=O)(=O)c1ncc(Cl)c(C(=O)N2CCN(c3ccc(OC)cc3)CC2)n1 | ? | . | ? | 14µM
CCCNc1c(NC(=O)Nc2cccc(Cl)c2)c(=O)oc2ccccc12 | . | / | / | /
CCN1CC(Nc2ccc(-c3nc(CCCc4ccccc4)no3)cn2)CC1=O (configuration not stated) | 28.2µM | . | . | .
O=C(CCl)Nc1cccc(NC2=NS(=O)(=O)c3ccccc32)c1 | / | . | / | 30µM
COc1cc(NC(=O)c2cc3c(N4CCSCC4)nc(C)cn3n2)c(OC)cc1Cl | ? | . | . | .
CCN(CC)Cc1nnc2cc(-c3nc(-c4ccccc4)no3)ccn12 | 20µM | . | . | .
SMILES | KDM5B inh | IP6K1 inhibitor | SNCA expr inhib | HEK293 viab
COCCN1C(=O)c2ccccc2C(C(=O)Nc2ccc(OC)cc2)C12CCCC2 (configuration not stated) | 15.8µM | . | . | .
O=C(c1n[nH]c2c1CCCC2)N1CCCC2(C1)Nc1cccnc1NC2=NC1CCCC1 (configuration not stated) | 25µM | . | . | .
COc1ccc(C(=O)N2CCN3C(=O)c4cc(-c5ccc(Cl)cc5)ccc4NC(=O)[C@@H]3C2)cc1 | ? | . | ? | .
CN(C)C/C=C/C(=O)Nc1cccc(C(=O)Nc2cccc(Nc3ncc(Cl)c(-c4c[nH]c5ccccc45)n3)c2)c1 | / | . | / | ?
CCc1ccc(-n2c(=O)c3c4c(sc3n(Cc3ccc(C)cc3)c2=O)CCC4)cc1 | . | . | . | .
Cc1nc(CNCc2cccc(NC(=O)c3ccc(F)cc3)c2)cs1 | . | / | / | /
COc1ccc(C2CCCN2C(=O)NCCn2ccnc2)cc1OC (configuration not stated) | . | / | / | /
Cc1cccc(OC(=O)c2ccc(-c3ccccc3)cc2)c1 | . | / | / | /
O=C(O)c1cccc(OCc2nnnn2-c2ccc(Br)cc2)c1 | . | / | / | /
CC(C)NC(=O)N[C@H]1C[C@H]2C(=O)NC[C@@H](CCC(=O)N3CCN(c4ccccn4)CC3)N2C1 | 25.1µM | . | . | .
COc1cccc(NC(=O)c2cc3c(N4CCCC4)nc(C)cn3n2)c1 | 35µM | . | . | ?
CCC(Cn1ccnc1)NC(=O)c1cccc(NCc2ccc(F)cc2)c1 (configuration not stated) | 20µM | . | . | .
Cc1noc(C)c1-c1cc2cc(CO)oc2c(NCC2CCOCC2)n1 | 32µM | . | . | .
O=C(Nc1cccc(C(F)(F)F)c1)c1nc2c(o1)CCN(Cc1cnc[nH]1)CC2 | . | . | . | .
CN(C)c1cccc(-c2n[nH]c3c2CC(=O)N(CC2CC2)C3)c1 | 20µM | . | . | .
O=C(Cc1ccc(F)cc1)NC1CCN(c2nc3ncccc3o2)CC1 | 28.2µM | . | . | .
Cc1ccc2c(c1)N(CCC(=O)NCc1ccc(F)cc1)C(=O)CO2 | ? | . | . | .
CC1(CNc2ccccc2)COc2ccc(C(=O)NCc3ccc(F)cc3)cc2N1 (configuration not stated) | 31.6µM | . | . | ?
O=C(NCc1cccc(F)c1)c1ccc(N2CC3CC(C2)[C@H]2CCCC(=O)N2C3)nc1 (some centres not stated) | . | . | . | .
COc1ccc(-c2cc(C(=O)NCc3ccnc(N)c3)c3c(c2)ncn3C)cc1 | 39.8µM | . | . | .
COCCN1C(=O)c2ccccc2C(C(=O)NCc2ccccc2)C12CCCC2 (configuration not stated) | . | . | . | .
CC1CCN(CCNC(=O)c2ccc(Cn3c(SCc4ccccc4)nc4cccnc43)cc2)CC1 | ? | . | . | 10µM
Cc1ccc(NC(=O)CSc2nc3ccccc3nc2Cc2ccccc2F)cc1F | . | . | . | ?
CC(=O)Nc1ccc(-c2c(C3CC3)nn(-c3cccc(C)c3)c2OC(C)=O)cc1 | ? | . | . | ?
O=C(O)CCc1ccc(S(=O)(=O)NCc2ccccc2)cc1 | . | / | / | /
Cc1cccc(-c2nc3cnccn3c2NCCC(=O)N2CCCCC2)c1 | 28µM | . | . | .
COC(=O)CCNC(=O)N1CCc2[nH]cnc2C1c1ccc(Br)cc1 (configuration not stated) | . | / | / | /
CN(C)c1nc2c(c(=O)[nH]1)CCN(Cc1ccc(Cl)c(F)c1)CC2 | 28.2µM | . | . | .
Cc1ccc(C(=O)Nc2ccc(CN3CCN(C)CC3)c(C(F)(F)F)c2)cc1C#Cc1cnc2cccnn12 | / | . | ? | 29.9µM!
